Measurements reported in PubChem BioAssay (Tox21).
Where “and” joins values, the source holds several entries; their conditions need not be identical. Identical values can stand only once. Inconclusive results are not listed. Entries that show only a call come without a potency. Some structures have more than one record in an assay (separate samples or runs), and their calls can disagree. Calls of active or inactive are those of the source. Unless noted, the call rests on the fitted dose curve; in most records, active means well fitted curve in the direction sought with a large enough effect in the repeat runs; inconclusive means weak or mixed curves; inactive means no such curve, though single readings can be large; an effect the other way counts as inactive or inconclusive.

Key:
[1] = qHTS assay to identify small molecule agonists of the TGF-beta/Smad signaling pathway - cell viability counter screen (AID 1346829); further: top concentration of the series differs between compounds; nearly all actives have a fitted effect of over 45% in size
Outline: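 Compound-treated SBE-bla HEK 293T cells (5 hr, 37 C) were assessed for viability with CellTiter-Glo in parallel with the reporter read.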

[2] = qHTS assay to identify small molecule agonists of the TGF-beta/Smad signaling pathway (AID 1346859; active means well fitted activation curve with a large enough effect in the signal ratio in the repeat runs, not every such curve was filed as active; the % refers to the signal ratio; further: potency means the concentration at half of the fitted maximal effect; on activation: series mostly up to about 77 µM)
Outline: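 Fluorescence (ex 405 nm; em 460 and 530 nm) was read 2 h after LiveBLAzer FRET substrate at RT. The preceding compound treatment of overnight-plated SBE-bla HEK293T cells lasted 5 h at 37 C.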

[3] = molecular target: Thyrotropin-releasing hormone receptor (Homo sapiens) (UniProt P34981); test: qHTS assay to identify small molecule antagonists of the thyrotropin-releasing hormone receptor (TRHR) signaling pathway (AID 1346877; active means well fitted inhibition curve with a large enough effect in the repeat runs, not every such curve was filed as active; further: series mostly up to about 51 µM)
Outline: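 Intracellular calcium fluorescence, read kinetically every second over 3 min, reports TRH-evoked signalling in HEK293 cells carrying TRHR. Test compounds were added 5 min ahead of a 1 nM TRH challenge.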

[4] = molecular target: Thyrotropin-releasing hormone receptor (Homo sapiens) (UniProt P34981); test: qHTS assay to identify small molecule agonists of the thyrotropin-releasing hormone receptor (TRHR) signaling pathway (AID 1346891; calls by dose curve; further: potency means the concentration at half of the fitted maximal effect; on activation: series mostly up to about 58 µM)
Outline: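 Agonist-mode intracellular calcium readout: kinetic fluorescence over 3 min at 1 s intervals after compound addition to TRHR-HEK293 cells (18 h seeded, 2 h dye-loaded at 37 C). Fifteen concentrations, triplicates.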

[5] = Human pregnane X receptor (PXR) small molecule agonists, qHTS cell viability counter screen (AID 1346977); further: nearly all actives have a fitted effect of over 50% in size
Outline: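 Same-well viability read: CellTiter-Fluor added after 23 hr compound exposure, fluorescence measured 1 hr later. Cells were PXR-Luc HepG2 seeded at 2,000/well in 5% charcoal-stripped FBS medium, rested 5 hr before dosing at 37 C.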

[6] = Caspase-3/7 induction in HepG2 cells by small molecules, qHTS assay (AID 1346978); further: nearly all actives have a fitted effect of over 15% in size
Outline: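 Caspase-3/7 induction was measured by Caspase-Glo 3/7 luminescence (30 min, room temperature) after a 17 hr compound exposure of wild-type HepG2 cells seeded at 2,000 per well and pre-incubated 5 hr.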

[7] = Caspase-3/7 induction in CHO-K1 cells by small molecules, qHTS assay (AID 1346980); further: nearly all actives have a fitted effect of over 15% in size
Outline: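 Luminescent Caspase-Glo 3/7 read (30min, room temperature) quantified apoptosis induction. Cells were wild-type CHO-K1, treated with compound for 17hr at 37 C and 5% CO2.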

[8] = Caspase-3/7 induction in HepG2 cells by small molecules, qHTS cell viability counter screen (AID 1346981); further: series mostly up to about 92 µM; nearly all actives have a fitted effect of over 30% in size
Outline: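 HepG2, WT, 2,000 cells/well; 5 hr pre-incubation 37 C/5% CO2; compound pin-transferred from DMSO; 16 hr exposure; CellTiter-Fluor, 1 hr; fluorescence read.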

[9] = molecular target: Nuclear receptor subfamily 1 group I member 2 (Homo sapiens) (UniProt O75469); test: Human pregnane X receptor (PXR) small molecule agonists, qHTS assay (AID 1346982); further: nearly all actives have a fitted effect of over 35% in size; further: potency means the concentration at half of the fitted maximal effect
Outline: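 Luciferase signal from ONE-Glo (30 min, room temperature) measured activation of hPXR-driven CYP3A4 reporter expression in PXR-Luc HepG2 cells treated with compounds for 24 hr at 37 C.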

[10] = molecular target: Acetylcholinesterase (Homo sapiens) (UniProt P22303); test: Acetylcholinesterase (AChE) small molecule antagonists: colormetric cell-based qHTS assay (AID 1347395; calls by dose curve; further: nearly all actives have a fitted effect of over 30% in size; further: potency means the concentration at half of the fitted maximal effect)
Outline: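 Colorimetric readout: DTNB quantifies thiocholine from acetylthiocholine hydrolysed by endogenous AChE of SH-SY5Y cells (2,000/well, plated overnight). Compound pretreatment 30 min, substrate incubation 90 min, both 37 C.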

[11] = molecular target: Acetylcholinesterase (Homo sapiens) (UniProt P22303); test: Acetylcholinesterase (AChE) small molecule antagonists: enzyme-based qHTS assay (AID 1347397; calls by dose curve; further: nearly all actives have a fitted effect of over 55% in size); conditions: Potency: AChE enzyme activity inhibition
Outline: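 rhAChE 50 mU/mL (dispensed) + cpd or DMSO, 30 min RT; add DTNB/acetylthiocholine cocktail, 10 min RT; colorimetric thiocholine readout. qHTS, 1536-well format.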

[12] = molecular target: Acetylcholinesterase (Homo sapiens) (UniProt P22303); test: Acetylcholinesterase (AChE) small molecule antagonists: fluorescence cell-based qHTS assay (AID 1347398; calls by dose curve; further: nearly all actives have a fitted effect of over 50% in size); conditions: Potency: AChE activity
Outline: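 Read-out is Thiolite Green fluorescence at Ex/Em = 490/520 nm, formed by reaction with thiocholine released when cellular AChE in SH-SY5Y cells hydrolyzes acetylthiocholine. Compounds were preincubated 30 min at 37 C before substrate.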

[13] = molecular target: Acetylcholinesterase (Homo sapiens) (UniProt P22303); test: Acetylcholinesterase (AChE) small molecule antagonists: enzyme-based qHTS assay with human liver microsomes (AID 1347399; calls by dose curve; further: nearly all actives have a fitted effect of over 60% in size); conditions: Potency: qHTS inhibition
Outline: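 Recombinant human AChE (50 mU/mL in the enzyme mix) and human liver microsomes (0.25 mg/mL final) were preincubated with compound and NADPH (0.25 mg/mL final) for 30 min at 37 C. Acetylthiocholine/DTNB was then added; thiocholine was read colorimetrically after 10 min at room temperature.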

[14] = qHTS assay to identify small molecule agonists of the progesterone receptor (PR) signaling pathway - cell viability counter screen (AID 1346799; calls by dose curve; further: nearly all actives have a fitted effect of over 45% in size; further: potency means the concentration at half of the fitted maximal effect)
Outline: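 Cytotoxicity measured by CellTiter-Glo luminescence (30 min, RT) in the same wells as the PR beta-lactamase agonist read. Those HEK293T cells had 16 h compound treatment at 37 C in 2% charcoal-stripped FBS medium.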

[15] = Caspase-3/7 induction in CHO-K1 cells by small molecules, qHTS cell viability counter screen (AID 1346979); further: nearly all actives have a fitted effect of over 35% in size; further: potency means the concentration at half of the fitted maximal effect
Outline: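 Cytotoxicity counter screen: CellTiter-Fluor added to compound-treated wild-type CHO-K1 cells at 16 h (37C, 5% CO2), fluorescence measured 1 h later; same wells as caspase-3/7 measurement.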

[16] = molecular target: Cytochrome P450 2D6 (Homo sapiens) (UniProt P10635); test: Cytochrome P450 Family 2 Subfamily D Member 6 (CYP2D6) small molecule antagonists: luciferase reporter qHTS assay (AID 1671196); further: series mostly up to about 120 µM; nearly all actives have a fitted effect of over 50% in size
Outline: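 Read-out is luminescence from luciferin formed by CYP2D6 turnover of a proluciferin substrate, recorded as relative luminescence units. Reactions ran 1 h at room temperature after NADPH regeneration solution was added.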

[17] = molecular target: Nuclear receptor subfamily 1 group I member 2 (Rattus norvegicus) (UniProt Q9R1A7); test: Rat pregnane X receptor (rPXR) activation by small molecules, qHTS assay (AID 1346983); conditions: rPXR luciferase reporter cells, One-Glo luminescence, 24 h; stronger effect = higher value; further: nearly all actives have a fitted effect of over 20% in size
Outline: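 Luminescent readout (One-Glo luciferase, 30 min room temperature) followed 24 hr compound treatment at 37 C of rPXR cells plated 2,000 per well and preincubated 5hr; qHTS format with compounds delivered in DMSO.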

[18] = molecular target: Nuclear receptor subfamily 1 group I member 2 (Homo sapiens) (UniProt O75469); test: CYP3A4 induction through human pregnane X receptor (PXR) by small molecules, qHTS assay (AID 1346984); further: nearly all actives have a fitted effect of over 40% in size
Outline: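 Luminescence readout: luciferase signal after One-Glo (30 min, room temperature), following 3 h at 37C with 3uM final Luciferin-IPA P450 substrate. Cells were DPX-2 (HepG2, PXR/CYP3A4-luc co-transfected) dosed for 24 h.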

[19] = molecular target: Nuclear receptor subfamily 1 group I member 2 (Homo sapiens) (UniProt O75469); test: Human pregnane X receptor (PXR) activation by small molecules, qHTS assay (AID 1346985); further: nearly all actives have a fitted effect of over 40% in size
Outline: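 DPX-2 cells (HepG2 co-transfected with a PXR response element and a CYP3A4-promoter luciferase construct) were seeded at 2,000 per well, rested 5 hr at 37C, then exposed to DMSO-dissolved compounds for 24 hr. Activation was read as luciferase luminescence.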

[20] = qHTS assay to identify small molecule antagonists of the TGF-beta/Smad signaling pathway - cell viability counter screen (AID 1346824); further: nearly all actives have a fitted effect of over 50% in size
Outline: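 Cytotoxicity counter-screen run in the same wells as the beta-lactamase Smad reporter read: CellTiter-Glo luminescence after 30 min at room temperature. HEK 293T SBE-bla cells had 5 hr compound exposure at 37 C with TGF-beta1 (0.25 ng/mL stock).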

Chain of Nuclear receptor subfamily 1 group I member 2 (Rattus norvegicus) (Q9R1A7 whole entry, looked up): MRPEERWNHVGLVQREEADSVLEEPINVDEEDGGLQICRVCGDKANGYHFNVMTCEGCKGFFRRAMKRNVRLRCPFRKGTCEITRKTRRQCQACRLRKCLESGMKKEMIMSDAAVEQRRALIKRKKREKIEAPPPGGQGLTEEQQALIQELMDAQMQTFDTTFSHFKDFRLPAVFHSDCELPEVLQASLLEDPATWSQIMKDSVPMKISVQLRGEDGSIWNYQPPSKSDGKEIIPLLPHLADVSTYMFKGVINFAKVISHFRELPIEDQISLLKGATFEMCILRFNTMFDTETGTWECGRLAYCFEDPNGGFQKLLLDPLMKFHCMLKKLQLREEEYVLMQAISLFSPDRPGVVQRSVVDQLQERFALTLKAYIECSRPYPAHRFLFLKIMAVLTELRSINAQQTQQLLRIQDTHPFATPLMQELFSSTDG
Chain of Cytochrome P450 2D6 (Homo sapiens) (P10635 whole entry, looked up): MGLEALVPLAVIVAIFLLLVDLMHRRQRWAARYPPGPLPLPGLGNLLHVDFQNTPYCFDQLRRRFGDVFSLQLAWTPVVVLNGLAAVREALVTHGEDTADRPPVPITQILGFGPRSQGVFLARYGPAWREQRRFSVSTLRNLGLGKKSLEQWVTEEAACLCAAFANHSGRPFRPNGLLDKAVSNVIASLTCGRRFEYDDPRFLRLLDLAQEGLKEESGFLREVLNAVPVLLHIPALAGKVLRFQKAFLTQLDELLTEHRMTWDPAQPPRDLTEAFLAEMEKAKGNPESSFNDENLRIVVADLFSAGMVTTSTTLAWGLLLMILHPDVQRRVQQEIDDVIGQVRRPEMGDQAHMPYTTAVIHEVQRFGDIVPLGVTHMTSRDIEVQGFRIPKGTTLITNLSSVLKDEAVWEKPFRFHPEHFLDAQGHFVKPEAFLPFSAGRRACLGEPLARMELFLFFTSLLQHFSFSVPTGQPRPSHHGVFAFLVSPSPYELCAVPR
Chain of Thyrotropin-releasing hormone receptor (Homo sapiens) (P34981 whole entry, looked up): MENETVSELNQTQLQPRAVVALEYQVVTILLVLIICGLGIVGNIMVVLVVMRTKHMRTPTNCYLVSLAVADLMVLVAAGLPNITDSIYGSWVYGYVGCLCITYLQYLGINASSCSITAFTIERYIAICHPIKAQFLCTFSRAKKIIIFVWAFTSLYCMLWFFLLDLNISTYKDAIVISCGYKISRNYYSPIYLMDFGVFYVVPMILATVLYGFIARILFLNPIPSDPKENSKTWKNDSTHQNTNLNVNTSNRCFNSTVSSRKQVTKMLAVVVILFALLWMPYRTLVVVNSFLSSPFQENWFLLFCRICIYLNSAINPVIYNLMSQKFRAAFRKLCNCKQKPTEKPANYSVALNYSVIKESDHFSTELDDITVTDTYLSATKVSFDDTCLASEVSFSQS
Chain of Nuclear receptor subfamily 1 group I member 2 (Homo sapiens) (O75469 whole entry, looked up): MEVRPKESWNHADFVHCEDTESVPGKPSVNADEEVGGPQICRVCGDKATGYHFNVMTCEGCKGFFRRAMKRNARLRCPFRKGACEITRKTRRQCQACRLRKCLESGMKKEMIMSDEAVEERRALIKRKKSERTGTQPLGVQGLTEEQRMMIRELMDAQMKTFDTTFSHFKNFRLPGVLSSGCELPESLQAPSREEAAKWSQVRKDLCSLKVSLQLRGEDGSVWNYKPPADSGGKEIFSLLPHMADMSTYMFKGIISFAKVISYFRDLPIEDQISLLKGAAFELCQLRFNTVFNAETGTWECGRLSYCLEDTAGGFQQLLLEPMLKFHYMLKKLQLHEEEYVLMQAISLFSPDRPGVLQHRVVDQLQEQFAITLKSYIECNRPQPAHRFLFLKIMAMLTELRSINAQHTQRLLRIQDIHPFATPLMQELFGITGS
Chain of Acetylcholinesterase (Homo sapiens) (P22303 whole entry, looked up): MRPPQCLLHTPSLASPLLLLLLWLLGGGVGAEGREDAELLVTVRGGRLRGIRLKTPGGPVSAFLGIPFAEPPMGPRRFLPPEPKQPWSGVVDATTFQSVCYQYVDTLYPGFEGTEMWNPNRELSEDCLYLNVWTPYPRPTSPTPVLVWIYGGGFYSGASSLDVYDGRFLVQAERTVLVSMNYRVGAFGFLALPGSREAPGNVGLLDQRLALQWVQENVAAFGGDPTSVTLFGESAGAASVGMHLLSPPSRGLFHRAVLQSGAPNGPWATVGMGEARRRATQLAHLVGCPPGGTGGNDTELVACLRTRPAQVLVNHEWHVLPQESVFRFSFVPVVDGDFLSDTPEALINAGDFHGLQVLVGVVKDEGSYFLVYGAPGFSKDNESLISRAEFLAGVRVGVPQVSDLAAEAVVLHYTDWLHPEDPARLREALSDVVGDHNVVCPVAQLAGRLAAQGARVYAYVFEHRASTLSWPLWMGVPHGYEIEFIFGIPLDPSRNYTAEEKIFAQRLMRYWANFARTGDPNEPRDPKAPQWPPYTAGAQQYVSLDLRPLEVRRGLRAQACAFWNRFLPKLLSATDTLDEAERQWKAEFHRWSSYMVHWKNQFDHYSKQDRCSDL

| Compound | outcome [1] | Potency [2] | outcome [3] | Potency [4] | Potency [5] | outcome [6] | outcome [7] | Potency [8] | Potency [9] | Potency [10] | Potency [11] | Potency [12] | Potency [13] | Potency [14] | Potency [15] | Potency [16] | max activation [17] | outcome [18] | Potency [19] | Potency [20] |
| --- | --- | --- | --- | --- | --- | --- | --- | --- | --- | --- | --- | --- | --- | --- | --- | --- | --- | --- | --- | --- |
| CON(C)C(=O)Nc1ccc(Cl)c(Cl)c1 | inactive | inactive | inactive | inactive | inactive | inactive | inactive | inactive | 61.4 µM (active) and 54.5 µM (active) | inactive | inactive | inactive | inactive | – | – | – | – | – | – | – |
| Nc1c(Cl)c(Cl)nc(C(=O)O)c1Cl | inactive | – | inactive | inactive | – | inactive | inactive | inactive | 56.1 µM (active) and inactive | inactive | inactive | inactive | inactive | inactive | inactive | inactive | – | – | – | – |
| C=CCO | inactive | inactive | inactive | inactive and 8.71 µM (active) | inactive | inactive | – | inactive | inactive | – | – | inactive | inactive | inactive | inactive | – | – | – | – | – |
| CCOP(=S)(OCC)SCCSCC | inactive | inactive | inactive | inactive | inactive | inactive | inactive | inactive | inactive | – | – | inactive | inactive | inactive | inactive | – | – | – | – | – |
| Clc1ccccc1Cl | inactive | inactive | inactive | inactive | – | inactive | – | inactive | inactive | – | inactive | inactive | inactive | inactive | inactive | inactive | -2.27% (inactive) | inactive | inactive | – |
| CCOP(OCC)OCC | inactive | inactive | inactive | inactive | – | inactive | inactive | inactive | inactive | inactive and 28.3 µM (active) | inactive | inactive | inactive | inactive | inactive | – | – | – | – | – |
| CC(C)NC(=O)N1CC(=O)N(c2cc(Cl)cc(Cl)c2)C1=O | inactive | inactive | inactive | inactive | – | inactive | inactive | inactive | 24.3 µM (active) and 54.5 µM (active) | – | inactive | inactive | inactive | inactive | 19.3 µM (active) and inactive | inactive | – | – | – | – |
| CCOC(=O)c1ccccc1C(=O)OCC | inactive | inactive | inactive | inactive | – | inactive | inactive | inactive | inactive | inactive | inactive | inactive | inactive | inactive | inactive | inactive | -0.77% (inactive) | inactive | inactive | – |
| O=C(O)c1ccccn1 | inactive | inactive | – | – | – | inactive | – | inactive | inactive | inactive | inactive | inactive | inactive | inactive | inactive | – | – | inactive | inactive | – |
| O=Cc1cccc(Oc2ccccc2)c1 | inactive | inactive | – | – | inactive | inactive | – | inactive | inactive | inactive | inactive | inactive | inactive | inactive | inactive | inactive | – | – | – | – |
| CCC[N+](=O)[O-] | inactive | inactive | – | – | inactive | inactive | inactive | inactive | inactive | – | inactive | inactive | inactive | 19 µM (active) and inactive | inactive | inactive | – | – | – | – |
| Clc1cccc(Cl)c1Cl | inactive | inactive | inactive | inactive | inactive | inactive | – | inactive | inactive | – | – | inactive | inactive | inactive | inactive | – | – | – | – | – |
| Cn1cc(-c2ccccc2)c(=O)c(-c2cccc(C(F)(F)F)c2)c1 | inactive | inactive | inactive | inactive | – | inactive | – | – | 29.9 µM (active) and 17.2 µM (active) | inactive | – | inactive | inactive | inactive | – | – | – | – | – | – |
| O=C(NC(=O)c1c(F)cccc1F)Nc1cc(Cl)c(OC(F)(F)C(F)C(F)(F)F)cc1Cl (centres undefined) | inactive | inactive | inactive | inactive | inactive | inactive | – | inactive | inactive | inactive | inactive | inactive | inactive | – | inactive | – | -1.37% (inactive) | inactive | inactive | – |
| CC(C)(C)C(O)(CCc1ccc(Cl)cc1)Cn1cncn1 (centres undefined) | inactive | inactive | inactive | inactive | – | inactive | – | inactive | 27.6 µM (active) and 9.69 µM (active) | inactive | – | inactive | inactive | – | – | – | – | – | – | inactive |
| CCC(C)(CC)c1cc(NC(=O)c2c(OC)cccc2OC)on1 | inactive | inactive | inactive | inactive | inactive | inactive | – | inactive | 4.34 µM (active) and 831 nM (active) | – | inactive | – | inactive | inactive | – | inactive | – | – | – | – |
| C#CC(C)(C)NC(=O)c1cc(Cl)cc(Cl)c1 | inactive | inactive | inactive | inactive | – | inactive | inactive | inactive | 49 µM (active) and 30.6 µM (active) | – | inactive | inactive | inactive | inactive | inactive | inactive | – | – | – | – |
| NCC(O)c1ccc(O)cc1 (centres undefined) | inactive | inactive | inactive | inactive | – | inactive | – | inactive | inactive | – | – | – | – | inactive | inactive | inactive | – | – | – | – |
| CCN(CC)CCO | inactive | inactive | inactive | inactive | inactive | inactive | – | inactive | inactive | – | inactive | inactive | inactive | inactive | inactive | – | – | – | – | – |
| O=C1CCCN1 | inactive | 55.5 µM (active) and inactive | – | – | inactive | inactive | inactive | inactive | 69.3 µM (active) and inactive | inactive | – | inactive | inactive | inactive | inactive | inactive | – | – | – | – |
